Reference: PubChem BioAssay (Tox21)
Where “and” joins values, the source holds several entries; their conditions need not be identical. Equal values may be shown once. Results filed as inconclusive are left out. Calls of active or inactive are those of the source. Unless noted, calls come from the whole dose curve; as a rule, active = well fitted curve in the direction sought with a large enough effect in the repeat runs; inconclusive = weak or mixed curves; inactive = no such curve, though single readings can be large; an effect the other way counts as inactive or inconclusive.

Legend:
[1] = qHTS assay for small molecule agonists of the p53 signaling pathway (AID 651631; calls by dose curve; note: nearly all actives have a fitted effect of over 15% in size)
In short: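 p53RE-bla HCT-116 cells; compounds 16 h, 37 °C; LiveBLAzer B/G FRET substrate 2 h RT; fluorescence intensity read-out, qHTS format.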

[2] = qHTS assay for small molecules that induce genotoxicity in human embryonic kidney cells expressing luciferase-tagged ATAD5 (AID 651632); note: nearly all actives have a fitted effect of over 15% in size
In short: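 Reporter cells (HEK293T) express luciferase-tagged ATAD5, a protein that accumulates after DNA damage. Treat 16 hr at 37C/5% CO2, add Amplite, wait 30 min at RT, and read luminescence.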

[3] = qHTS assay for small molecule agonists of the p53 signaling pathway - cell viability (AID 651633; calls by dose curve;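 note: p53RE-bla HCT reporter cells with a stable beta-lactamase p53 reporter; series mostly up to about 83 µM; nearly all actives have a fitted effect of over 30% in size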)
In short: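 p53RE-bla cells were treated with compound for 16 hours at 37 C. Cytotoxicity was then measured as CellTiter-Glo luminescence after 30 min at room temperature.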

[4] = qHTS assay for small molecules that induce genotoxicity in human embryonic kidney cells expressing luciferase-tagged ATAD5 - cell viability (AID 651634; calls by dose curve; note: nearly all actives have a fitted effect of over 25% in size)
In short: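 Seeding of 2,000 HEK293T ATAD5-luciferase cells per well preceded pin-tool compound transfer. Plates sat 15.5 hr at 37C under 5% CO2, then fluorescence was read after 30 min with CellTiter-Fluor.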

[5] = qHTS assay for small molecule disruptors of the mitochondrial membrane potential - cell viability (AID 720634; calls by dose curve;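 note: human HepG2 liver cancer cells; series mostly up to about 83 µM; nearly all actives have a fitted effect of over 20% in size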)
In short: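 Measuring cytotoxicity alongside mitochondrial potential, the screen quantified ATP by luminescence in HepG2 cells after 1 hr compound incubation and a 30 min room-temperature CellTiter-Glo step.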

[6] = qHTS assay for small molecule disruptors of the mitochondrial membrane potential (AID 720635); note: potency is the fitted concentration of half-maximal effect
In short: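 HepG2 cells exposed to compound 1 hr at 37C, then Mito-MPS dye 30 min. Ratio read of aggregate (540/590 nm) versus monomer (490/535 nm) fluorescence.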

[7] = qHTS assay to test for compound auto fluorescence at 590 nm (red) in HepG2 cells (AID 720674)
In short: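 HepG2 cells, 2,000 per well in MEM with 10% FBS, attached overnight at 37 C, then got 23 nL compound or DMSO. After 1 hr at 37 C, 5% CO2, red fluorescence was read at 540/590 nm against Rose Bengal sodium as reference.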

[8] = qHTS assay to test for compound auto fluorescence at 535 nm (green) in HepG2 cells (AID 720675)
[9] = qHTS assay to test for compound auto fluorescence at 460 nm (blue) in HEK293 cells (AID 720678)
In short: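 Cells were seeded and left to adhere for 4-5 hr at 37C. Compounds were then pin-transferred. After an overnight incubation at 37C under 5% CO2, intrinsic fluorescence at 405/460 nm was measured and referenced to triamterene.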

[10] = qHTS assay to test for compound auto fluorescence at 590 nm (red) in HEK293 cells (AID 720679)
In short: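 Each well held 2,000 HEK293 cells in medium containing 10% dialyzed FBS. Following 4-5 hr attachment at 37C, 23 nL test compound or DMSO was added; plates sat overnight, and red fluorescence (540/590nm) was recorded.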

[11] = qHTS assay to test for compound auto fluorescence at 535 nm (green) in HEK293 cells (AID 720680)
[12] = qHTS assay to test for compound auto fluorescence at 460 nm (blue) in HEK293 cell free culture (AID 720681)
In short: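 Compounds were added to cell-free DMEM with 10% FBS and fluorescence read directly. The blue channel used 405 nm excitation and 460 nm emission, with triamterene as the reference fluorophore.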

[13] = qHTS assay to test for compound auto fluorescence at 535 nm (green) in HEK293 cell free culture (AID 720682)
In short: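 Cell-free medium (DMEM, 10% FBS) receives compound or DMSO by pintool. Plate read directly at Ex 485/Em 535 nm. Signal converted to fluorescein equivalency.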

[14] = qHTS assay to test for compound auto fluorescence at 590 nm (red) in HEK293 cell free culture (AID 720683)
In short: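 Cell-free wells of DMEM with 10% FBS received compound, and intrinsic fluorescence was read at excitation/emission 540/590 nm. Values expressed as equivalence to Rose Bengal sodium.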

[15] = qHTS assay to test for compound auto fluorescence at 590 nm (red) in HepG2 cell free culture (AID 720684)
In short: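 Compounds are added to culture medium (MEM, 10% FBS) lacking cells, then fluorescence is read at excitation 540 nm, emission 590 nm, with Rose Bengal sodium as the equivalency standard.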

[16] = qHTS assay to test for compound auto fluorescence at 460 nm (blue) in HepG2 cell free culture (AID 720685)
In short: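 Compound (23 nL) or DMSO pinned into cell-free MEM with 10% FBS; blue fluorescence read at 405/460 nm excitation/emission, expressed as auto-fluorescence equivalency to triamterene.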

[17] = qHTS assay to test for compound auto fluorescence at 535 nm (green) in HepG2 cell free culture (AID 720686)
[18] = qHTS assay to test for compound auto fluorescence at 460 nm (blue) in HepG2 cells (AID 720687)
In short: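 HepG2 cells in MEM with 10% FBS, attached overnight at 37 C, were exposed to compound or DMSO for 1 hr at 37 C, 5% CO2. Blue fluorescence was read at 405/460 nm, with triamterene as reference fluorophore.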

[19] = biological target: Glucocorticoid receptor (Homo sapiens) (UniProt P04150); test: qHTS assay to identify small molecule agonists of the glucocorticoid receptor (GR) signaling pathway (AID 720691; active = well fitted activation curve with a large enough effect in the signal ratio in the repeat runs, not every such curve was filed as active; the % refers to the signal ratio)
In short: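 Reporter read-out: fluorescence intensity following 2 h room-temperature LiveBLAzer B/G FRET substrate loading. Prior step: GR-bla HeLa cells held 4 h, then treated 18 h at 37 C.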

[20] = biological target: Glucocorticoid receptor (Homo sapiens) (UniProt P04150); test: qHTS assay to identify small molecule antagonists of the glucocorticoid receptor (GR) signaling pathway (AID 720692; active = well fitted inhibition curve with a large enough effect in the signal ratio in the repeat runs, not every such curve was filed as active; the % refers to the signal ratio)
In short: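 Dexamethasone (5 nM final) stimulated a stably integrated GRE-beta-lactamase reporter in HeLa cells during 18 h co-incubation with compounds; signal was quantified as fluorescence intensity of B/G FRET substrate after 2 h.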
% is set by controls: 0 for no effect and ±100 for the full control effect.

Chain of Glucocorticoid receptor (Homo sapiens) (P04150 whole entry, looked up): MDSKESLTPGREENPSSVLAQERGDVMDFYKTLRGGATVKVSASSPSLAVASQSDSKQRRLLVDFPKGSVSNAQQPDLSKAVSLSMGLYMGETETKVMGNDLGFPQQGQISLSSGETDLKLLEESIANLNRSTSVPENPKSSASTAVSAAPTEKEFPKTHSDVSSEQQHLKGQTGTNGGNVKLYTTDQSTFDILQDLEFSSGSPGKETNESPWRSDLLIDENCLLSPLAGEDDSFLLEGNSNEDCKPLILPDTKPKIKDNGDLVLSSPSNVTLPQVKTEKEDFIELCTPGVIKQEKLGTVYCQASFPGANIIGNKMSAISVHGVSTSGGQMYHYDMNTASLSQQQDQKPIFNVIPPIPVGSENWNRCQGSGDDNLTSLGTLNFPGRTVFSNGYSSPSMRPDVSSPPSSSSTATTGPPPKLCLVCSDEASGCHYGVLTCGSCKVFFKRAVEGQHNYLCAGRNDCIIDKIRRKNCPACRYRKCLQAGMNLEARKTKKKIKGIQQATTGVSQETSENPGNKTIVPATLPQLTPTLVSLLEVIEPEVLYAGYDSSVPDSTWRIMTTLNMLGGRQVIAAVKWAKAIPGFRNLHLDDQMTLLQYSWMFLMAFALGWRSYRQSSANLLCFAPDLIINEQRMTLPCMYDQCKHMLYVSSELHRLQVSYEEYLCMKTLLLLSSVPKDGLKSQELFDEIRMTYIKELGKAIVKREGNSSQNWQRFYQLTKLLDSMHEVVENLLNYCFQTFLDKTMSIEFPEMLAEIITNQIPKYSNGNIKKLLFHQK

Cc1cccc(C(C)(C)C)c1O
inactive: Potency [1] | Potency [2] | Potency [3] | Potency [4] | Potency [5] | Potency [6] | outcome [7] | outcome [8] | Potency [9] | outcome [10] | outcome [11] | Potency [12] | outcome [13] | outcome [14] | outcome [15] | Potency [16] | outcome [17] | Potency [18] | Potency [19] | Potency [20]

CCCCCCCCCC(=O)OCC
inactive: Potency [1] | Potency [2] | Potency [3] | Potency [4] | Potency [5] | Potency [6] | outcome [7] | outcome [8] | Potency [9] | outcome [10] | outcome [11] | Potency [12] | outcome [13] | outcome [14] | outcome [15] | Potency [16] | outcome [17] | Potency [18]

COc1ccc(OC)c(OC)c1
inactive: Potency [1] | Potency [2] | Potency [3] | Potency [4] | Potency [5] | Potency [6] | outcome [7] | outcome [8] | Potency [9] | outcome [10] | outcome [11] | Potency [12] | outcome [13] | outcome [14] | outcome [15] | Potency [16] | outcome [17] | Potency [18] | Potency [19] | Potency [20]

CCN(CC)CCc1nc(-c2ccccc2)no1
inactive: Potency [1] | Potency [2] | Potency [3] | Potency [4] | Potency [5] | Potency [6] | fluorescence, relative to Rose Bengal [7] 0.351% [at 18.6 µM] | fluorescence, % of fluorescein control [8] 0.0159% [at 18.6 µM] | fluorescence, % of triamterene [9] -0.138% [at 18.6 µM] | fluorescence, % of fluorescent control [10] 0.0464% [at 18.6 µM] | fluorescence, % of fluorescein [11] -0.143% [at 18.6 µM] | fluorescence, % of fluorescent control [12] -0.0186% [at 18.6 µM] | fluorescence, % of fluorescent control [14] -0.0001% [at 18.6 µM] | fluorescence, % of Rose Bengal [15] 0.0837% [at 18.6 µM] | fluorescence, % of fluorescent control [16] -0.0109% [at 18.6 µM] | fluorescence, % of fluorescein control [17] -0.0688% [at 18.6 µM] | Potency [19] | Potency [20]

O=C(O)c1cccc(N(Cc2cccnc2)c2ccc(OC(F)F)c(OC(F)F)c2)c1
inactive: Potency [1] | Potency [2] | Potency [3] | Potency [4] | Potency [5] | outcome [7] | outcome [8] | Potency [9] | outcome [10] | outcome [11] | Potency [12] | outcome [13] | outcome [14] | outcome [15] | Potency [16] | outcome [17] | Potency [18]

O=[N+]([O-])c1cc[n+]([O-])cc1
inactive: Potency [1] | Potency [2] | Potency [3] | Potency [4] | Potency [5] | Potency [6] | outcome [7] | outcome [8] | Potency [9] | outcome [10] | Potency [12] | outcome [14] | outcome [15] | Potency [16] | outcome [17] | Potency [18] | Potency [19]

Cl/C(=C\n1cncn1)c1ccc(Cl)cc1Cl
inactive: Potency [1] | Potency [2] | Potency [3] | Potency [4] | Potency [5] | outcome [7] | outcome [8] | Potency [9] | outcome [10] | outcome [11] | Potency [12] | outcome [13] | outcome [14] | outcome [15] | Potency [16] | outcome [17]

CCCC(C)C
inactive: Potency [1] | Potency [2] | Potency [3] | Potency [4] | Potency [5] | Potency [6] | outcome [7] | Potency [9] | outcome [10] | outcome [11] | outcome [14] | outcome [15] | Potency [16] | outcome [17] | Potency [19] | Potency [20]

C1CCC2OC2C1 (stereo not given)
inactive: Potency [1] | Potency [2] | Potency [3] | Potency [4] | Potency [5] | Potency [6] | outcome [7] | outcome [8] | Potency [9] | outcome [10] | outcome [11] | Potency [12] | outcome [13] | outcome [14] | outcome [15] | outcome [17] | Potency [18] | Potency [19] | Potency [20]

N#Cc1cc2ccccc2c2ccccc12
active: Potency [6] 38.8 µM

NC[C@H]1O[C@H](O[C@H]2[C@H](O)[C@@H](O[C@H]3O[C@H](CO)[C@@H](O)[C@H](N)[C@H]3O)[C@H](N)C[C@@H]2N)[C@H](O)[C@@H](O)[C@@H]1O
inactive: Potency [1] | Potency [2] | Potency [4] | Potency [5] | ratio activity, negative = MMP loss [6] 0.685% [at 8.08 µM] | fluorescence, relative to Rose Bengal [7] -0.029% [at 18.6 µM] and 0.338% [at 3.72 µM] | fluorescence, % of fluorescein control [8] -0.0979% [at 18.6 µM] and 0.0187% [at 3.72 µM] | fluorescence, % of triamterene [9] 0.0195% [at 18.6 µM] and -0.0441% [at 3.72 µM] | fluorescence, % of fluorescent control [10] 0.0121% [at 18.6 µM] and -0.0907% [at 3.72 µM] | fluorescence, % of fluorescein [11] -0.0192% [at 18.6 µM] and 0.0982% [at 3.72 µM] | fluorescence, % of fluorescent control [12] 0.0354% [at 18.6 µM] and -0.129% [at 3.72 µM] | fluorescence, % of fluorescent control [14] 0.0769% [at 18.6 µM] and -0.256% [at 3.72 µM] | fluorescence, % of Rose Bengal [15] -0.276% [at 18.6 µM] and 0.0159% [at 3.72 µM] | fluorescence, % of fluorescent control [16] -0.077% [at 18.6 µM] and 0.036% [at 3.72 µM] | fluorescence, % of fluorescein control [17] -0.0088% [at 18.6 µM] and 0.0013% [at 3.72 µM] | fluorescence, % of fluorescent control [18] 0.0301% [at 18.6 µM] and -0.0315% [at 3.72 µM] | Potency [19] | Potency [20]
